Consider five molecules from PubChem BioAssay (NCATS).

Inconclusive results are not listed. Values without a mark were called inactive. Activity calls are given as the source filed them. Calls follow the shape of the dose curve; as a rule, active = well fitted inhibition curve with a large enough effect; inconclusive = small, poorly fitted or top-dose-only effect; inactive = flat fitted curve, though single readings scatter.
% is scaled to controls: 0 for no effect and ±100 for the full control effect.

The target of the assay is Phospholipid hydroperoxide glutathione peroxidase GPX4 (Homo sapiens) (UniProt P36969). Kind of assay: Primary qHTS Assay for Inhibitors of Recombinant Selenoprotein Glutathione Peroxidase 4 (GPX4) (AID 1845192). Also: nearly all actives have a fitted effect of over 65% in size. As to conditions: recombinant GPX4, GR-coupled NADPH fluorescence, 15 min; series mostly up to 50 µM; activity change, negative = inhibition: at the top concentration. In a few lines: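 NADPH consumption, followed by fluorescence at 340/450 nm between 0 and 15 min, reports GPX4 activity via coupled glutathione reductase (100 nM). Enzyme 200 nM was pre-exposed to compound 30 min; 0.5 mM cumene hydroperoxide and 1 mM GSH served as substrates.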
Sequence of Phospholipid hydroperoxide glutathione peroxidase GPX4 (Homo sapiens) (P36969 whole entry, looked up): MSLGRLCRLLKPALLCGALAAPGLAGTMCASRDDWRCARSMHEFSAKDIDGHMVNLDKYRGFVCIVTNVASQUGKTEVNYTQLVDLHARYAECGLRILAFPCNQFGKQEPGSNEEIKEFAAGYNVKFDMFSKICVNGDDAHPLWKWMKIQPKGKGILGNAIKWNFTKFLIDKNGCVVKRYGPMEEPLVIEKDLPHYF
As for `C/C=C(\C)C(=O)OC[C@H]1O[C@H](O[C@H]2O[C@H](CO)[C@@H](OC(=O)/C(C)=C/C)[C@H](O)[C@H]2O[C@@H]2O[C@H](CO)[C@@H](O)[C@H](O)[C@H]2O)[C@H](O[C@@H]2O[C@H](CO)[C@@H](O)[C@H](O)[C@H]2O)[C@@H](O)[C@@H]1O`, the “activity change, negative = inhibition” value was -1.65% [at 15.3 µM].

As for `O=C(O)Cc1nn(Cc2nc3cc(C(F)(F)F)ccc3s2)c(=O)c2nccnc12`, the result was inactive. In the case of `COc1cc(C(C)=O)ccc1O[C@@H]1O[C@H](CO[C@@H]2O[C@@H](C)[C@H](O)[C@@H](O)[C@H]2O)[C@@H](O)[C@H](O)[C@H]1O`, the “activity change, negative = inhibition” value was -7.26% [at 27.8 µM]. `COC(=O)C1(Cc2ccc(O)cc2)OC(=O)C(OC)=C1c1ccc(O)cc1` (stereo not given): the “activity change, negative = inhibition” value is 3.99% [at 27.8 µM].

With `c1nc(NC2CCCCCC2)c2cc(CNC[C@H]3CCCO3)sc2n1`, the “activity change, negative = inhibition” value was 1.77%.
